This passage reports z-score and composite z-score results from PubChem BioAssay.

Each structure is given as a SMILES string. Active and inactive are the calls of the source. Unless noted, no rule for the calls is given here.

Experiment [1] is described as follows: resazurin metabolic signal in HepG2 cells – cell-based, resazurin fluorescence, 24 h, PK04 Diversity Set, profiling panel (AID 1172). Also: test concentration not given here. The settings on record: HepG2 viability, higher = more signal. A general note: The colour change of resazurin is a common sign of viable cells or microbes.
Experiment [2] is described as follows: budding yeast growth changes without added modifier – OD600, strain BY4716, 24 h, basal condition, primary screen (AID 1173). The settings on record: S. cerevisiae BY4716 growth, OD600, 24 h; higher = more signal, called active from +8 up or from −8 down.
The nature of experiment [3]: viability profiling in MM1S myeloma cells – cell-based, resazurin fluorescence, basal, 24 h, PK04 Diversity Set, profiling panel (AID 1174).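 Also: MM1S multiple myeloma cell line; test concentration not given here.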 The settings on record: higher = more signal, called active from +8 up or from −8 down.
For experiment [4], the target named is Dihydroorotate dehydrogenase (quinone), mitochondrial (Plasmodium falciparum (isolate 3D7)) (UniProt Q08210). The experiment is described as follows: inhibition of P. falciparum DHODH – biochemical, C-terminal His tag, absorbance 600 nm, primary screen (AID 1175).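 Also: recombinant parasite enzyme with a five histidine tag at its C terminus; test concentration not given here.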 The conditions noted are these: PfDHODH enzyme, DCIP absorbance 600 nm; higher = more signal, called active from +8 up or from −8 down.

Experiment [5] can be described thus: inhibition of PAO1 biofilm formation – strain PAO1, LB-PBS medium, absorbance 600 nm, primary screen (AID 1176). Also: test concentration not given here. The conditions noted are these: P. aeruginosa PAO1 growth/biofilm, A600, 12 h; higher = more signal.
Experiment [6] can be described thus: growth modulation of vineyard yeast isolate – strain RM11-1a, OD600, basal, 24 h, primary screen (AID 1177).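 Also: cultures grown under basal conditions with no added stressor; test concentration not given here.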 The settings on record: S. cerevisiae RM11-1a growth, OD600, 24 h; higher = more signal, called active from +8 up or from −8 down.
Experiment [7] in a line: growth of efflux-deficient E. coli DRC39 – strain DRC39, OD650, 24 h, E. coli filamentation inducers, primary screen (AID 1178).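 Also: growth measured as culture turbidity by optical density at 650 nm; test concentration not given here.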 The conditions noted are these: E. coli DRC39 acrAB, higher = more signal, called active from +8 up or from −8 down.
The nature of experiment [8]: growth of efflux-deficient E. coli DRC39 – strain DRC39, OD650, 48 h, E. coli filamentation inducers, primary screen (AID 1179).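 Also: screen aims at cell division blockers that make cells filament.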 The settings on record: E. coli DRC39 delta-acrAB growth, higher = more signal, called active from +8 up or from −8 down.
Experiment [9] is described as follows: viability profiling in RPMI8226 myeloma cells – cell-based, resazurin fluorescence, basal, 24 h, PK04 Diversity Set, profiling panel (AID 1180).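 Also: RPMI8826 multiple myeloma cell line at 5000 cells per well; test concentration not given here.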 The conditions noted are these: higher = more signal.
Experiment [10] addresses E3 ubiquitin-protein ligase XIAP (Homo sapiens) (UniProt P98170). The experiment is described as follows: small molecules binding XIAP protein – biophysical, small-molecule microarray, fluorescence 635 nm, primary screen (AID 1181).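 Also: score merges 667 nm emission and signal to noise over triplicate slides.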 The conditions noted are these: higher = more signal.

Sequence of E3 ubiquitin-protein ligase XIAP (Homo sapiens) (P98170 whole entry, looked up): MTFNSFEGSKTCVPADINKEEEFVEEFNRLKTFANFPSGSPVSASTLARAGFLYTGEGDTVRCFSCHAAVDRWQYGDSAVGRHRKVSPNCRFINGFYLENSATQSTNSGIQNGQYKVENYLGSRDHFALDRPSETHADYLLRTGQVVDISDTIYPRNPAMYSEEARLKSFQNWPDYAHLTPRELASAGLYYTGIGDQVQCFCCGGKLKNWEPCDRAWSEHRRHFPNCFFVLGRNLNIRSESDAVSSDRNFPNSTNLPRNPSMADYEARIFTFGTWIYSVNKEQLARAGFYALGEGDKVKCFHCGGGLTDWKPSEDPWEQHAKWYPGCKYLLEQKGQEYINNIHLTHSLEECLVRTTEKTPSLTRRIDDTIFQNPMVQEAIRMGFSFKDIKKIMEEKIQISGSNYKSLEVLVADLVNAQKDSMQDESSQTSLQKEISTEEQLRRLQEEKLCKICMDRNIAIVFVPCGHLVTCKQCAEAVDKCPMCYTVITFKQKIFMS
Sequence of Dihydroorotate dehydrogenase (quinone), mitochondrial (Plasmodium falciparum (isolate 3D7)) (Q08210 whole entry, looked up): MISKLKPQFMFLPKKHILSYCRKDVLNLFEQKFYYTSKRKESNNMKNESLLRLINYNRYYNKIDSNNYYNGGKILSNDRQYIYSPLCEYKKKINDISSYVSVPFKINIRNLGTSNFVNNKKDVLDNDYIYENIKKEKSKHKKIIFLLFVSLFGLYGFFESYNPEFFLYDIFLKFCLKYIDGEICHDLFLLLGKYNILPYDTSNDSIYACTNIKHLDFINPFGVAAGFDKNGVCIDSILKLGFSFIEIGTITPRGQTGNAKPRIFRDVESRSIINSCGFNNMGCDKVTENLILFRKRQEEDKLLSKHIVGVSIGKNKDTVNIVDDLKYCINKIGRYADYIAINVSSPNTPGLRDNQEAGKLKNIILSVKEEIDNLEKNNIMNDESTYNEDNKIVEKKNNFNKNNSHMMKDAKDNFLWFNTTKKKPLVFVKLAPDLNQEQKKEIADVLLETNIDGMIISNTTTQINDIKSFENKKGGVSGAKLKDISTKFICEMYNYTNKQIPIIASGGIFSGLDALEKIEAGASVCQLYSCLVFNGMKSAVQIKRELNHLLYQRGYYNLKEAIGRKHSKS

As to `O=C1N(Cc2ccccc2)c2ccccc2[C@H]2OC(c3ccc(OCCCO)cc3)=N[C@@]12CCS(=O)(=O)c1ccccc1`, the z-score in [1] was -0.362; in experiment [2] it was 1.21 (inactive); in experiment [3], -0.56 (inactive); in [5], 1.47 (inactive); in experiment [6] it was 2.68 (inactive); in experiment [7], 0.244 (inactive). Besides, the figures for the z-score in experiment [8] and in experiment [9] were -0.939 (inactive) and -0.509, respectively. Moreover, the composite z-score in [4] is 0.876 (inactive); in experiment [10], 0.12.

For the molecule `COc1cc(C(O)C2C=CC3C(=O)N(C)C(=O)C3N2NC(=O)OC(C)(C)C)cc(OC)c1OC` (stereo not given), the z-score was -1.22 in [1]; 1.74 (inactive) in experiment [2]; -0.976 (inactive) in experiment [3]; 0.847 (inactive) in experiment [5]; 0.796 (inactive) in experiment [6]; -1.01 (inactive) in experiment [7]. The z-score is -0.503 (inactive) in [8] and -1.24 in [9]. The composite z-score is 0.0277 (inactive) in experiment [4] and 0.085 in experiment [10].

Consider `COc1ccc(C#Cc2ccc3c(c2)[C@]2(C(=O)N3)[C@H](C(N)=O)[C@H]3C(=O)O[C@H](c4ccccc4)[C@H](c4ccccc4)N3[C@@H]2c2ccc(O)cc2)cc1`, for which the z-score was -0.295 in experiment [1]; -0.299 (inactive) in [2]; -4.88 (inactive) in experiment [3]; 1.41 (inactive) in [5]; 1.68 (inactive) in [6]; 0.666 (inactive) in experiment [7]. Also, the z-score was 0.714 (inactive) in experiment [8] and -6.43 in experiment [9]. The figures for the composite z-score in experiment [4] and in [10] were 0.817 (inactive) and 0.0031, respectively.

For the molecule `COC(=O)[C@]1(Cc2ccccc2N=[N+]=[N-])N=C(c2ccc(OCCCO)cc2)O[C@@H]1c1ccccc1`, the z-score in experiment [1] was -6.11; in experiment [2], -1.69 (inactive); in [3], -8.86 (active); in experiment [5] it was 0.783 (inactive); in [6] it was 1.53 (inactive); in experiment [7] it was 2.06 (inactive). The z-score is 1.55 (inactive) in [8] and -7.19 in experiment [9]. Besides, the results for the composite z-score in [4] and in experiment [10] were 0.106 (inactive) and 0.007, respectively.

In the case of `CC(C)C[C@H]1NC(=O)[C@H](C)NC(=O)[C@@]23C(=O)N[C@@H](Cc4ccccc4)C2[C@H](C)[C@@]2(C)O[C@H]2C3/C=C/C/C=C\CNC1=O` (stereo not given in full), the z-score is -0.594 in experiment [1]; -0.49 (inactive) in experiment [2]; 0.0114 (inactive) in [3]; 0.413 (inactive) in experiment [5]; -0.837 (inactive) in [6]; -0.599 (inactive) in experiment [7]. Moreover, the z-score in experiment [8] was -0.555 (inactive); in [9] it was 0.154. Also, the composite z-score is -0.401 (inactive) in [4] and 0.0822 in experiment [10].

Turning to `NCCCCCCNC(=O)[C@H]1C[C@H]2C(=O)N3CCC[C@H]3C(=O)N2[C@H]1c1ccc(O)cc1`, the z-score in experiment [1] is -0.541; in experiment [2], -0.438 (inactive); in [3] it was -0.431 (inactive); in experiment [5], -0.0059 (inactive); in [6], -1.09 (inactive); in [7], 0.0967 (inactive). Further, the z-score is -0.676 (inactive) in [8] and -0.508 in [9]. Also, the composite z-score was -0.245 (inactive) in experiment [4] and -0.223 in [10].

In the case of `O=C1c2ccccc2[C@](Cc2ccccc2I)(C(=O)NCC(F)(F)F)[C@H](c2ccc(CO)cc2)N1Cc1ccccc1`, the z-score was 0.846 in experiment [1]; -0.895 (inactive) in [2]; -0.277 (inactive) in experiment [3]; -0.0344 (inactive) in experiment [5]; 0.0123 (inactive) in [6]; 0.496 (inactive) in [7]. Further, the z-score in [8] was 1.07 (inactive); in experiment [9] it was 0.675. The composite z-score in [4] is -0.537 (inactive); in experiment [10], -0.0962.

Turning to `COC(=O)C(CC#Cc1ccc2c(c1)[C@]1(C(=O)N2)[C@H](c2ccc(OCCO)cc2)N2[C@H](c3ccccc3)[C@H](c3ccccc3)OC(=O)[C@H]2[C@@H]1C(=O)O)C(=O)OC`, the z-score in experiment [1] was 0.669; in experiment [2], 0.156 (inactive); in experiment [3], 1.09 (inactive); in experiment [5], 2.28 (inactive); in [6] it was 1.48 (inactive); in experiment [7], 1.29 (inactive). For the same molecule, the z-score is 1.33 (inactive) in [8] and 0.749 in experiment [9]. The composite z-score in experiment [4] is -16.3 (active); in experiment [10], -0.194.

As for `O=C1c2ccccc2C(=O)C2CC([C@H]3Oc4ccccc4S(=O)(=O)N4CCC[C@@H]34)=CCC12` (stereo not given in full), the z-score is 0.0623 in experiment [1]; -2.32 (inactive) in experiment [2]; -0.583 (inactive) in experiment [3]; -0.246 (inactive) in [5]; -0.841 (inactive) in [6]; 1.96 (inactive) in [7]. In addition, the figures for the z-score in experiment [8] and in experiment [9] were 0.34 (inactive) and 0.183, respectively. For the same molecule, the composite z-score was 0.0834 (inactive) in experiment [4] and 0.0374 in experiment [10].

Take `CC(C)NC(=O)[C@@H]1c2ccccc2C(=O)N(Cc2cc(C(F)(F)F)cc(C(F)(F)F)c2)[C@H]1c1ccc(CO)cc1`: the z-score in [1] is 0.447; in experiment [2], -0.168 (inactive); in experiment [3], -0.0526 (inactive); in [5], 0.733 (inactive); in experiment [6], 0.0633 (inactive); in experiment [7], 1.17 (inactive). The z-score in experiment [8] was 0.393 (inactive); in experiment [9], 0.25. In addition, the composite z-score in experiment [4] was 0.357 (inactive); in experiment [10], -0.0141.

As to `O=C1O[C@@H](c2ccccc2)[C@@H](c2ccccc2)N2[C@@H](c3ccc(O)cc3)[C@]3(C(=O)Nc4ccc(C#CC5=CCCCC5)cc43)[C@@H](C(=O)Nc3nc4ccccc4s3)[C@H]12`, the z-score was 0.235 in [1]; -0.826 (inactive) in experiment [2]; -0.139 (inactive) in experiment [3]; 2.14 (inactive) in experiment [5]; 0.137 (inactive) in experiment [6]; 0.591 (inactive) in experiment [7]. For the same molecule, the z-score in experiment [8] is 0.986 (inactive); in experiment [9] it was -0.595. Also, the composite z-score was -0.504 (inactive) in experiment [4] and -0.0925 in experiment [10].

Regarding `CC(C)C[C@@H]1NC(=O)[C@@H]2C[C@H](C(=O)NCCCC[N+](C)(C)C)[C@H](c3cccc(OCCO)c3)N2C1=O`, the z-score was -3.45 in [1]; 1.45 (inactive) in experiment [2]; -0.986 (inactive) in experiment [3]; 1.3 (inactive) in experiment [5]; 0.958 (inactive) in experiment [6]; -0.234 (inactive) in experiment [7]. Moreover, the z-score in experiment [8] was -0.667 (inactive); in [9], -1.16. Further, the figures for the composite z-score in experiment [4] and in [10] were -29 (active) and -0.127, respectively.
